# Assay results: PMC7862700, “An all-to-all approach to the identification of sequence-specific readers for epigenetic DNA modifications on cytosine”
# Experiments:
# Test in all cases: DAPPL (digital affinity profiling via proximity ligation, sequencing); 10 mM Tris-HCl pH 7.5, 50 mM NaCl, 1 mM DTT, 4% glycerol, room temperature, 30 min; GST-TFs on glutathione beads, 16-mer random dsDNA library, 0.1% formaldehyde crosslink after washing; high values mean tight binding
# [1] = molecular target: T1, FLI1 (Homo sapiens, UniProt Q01543 1-452); conditions: protein: recombinant; tags: N-terminal GST; dsDNA, one strand shown
# T1 sequence: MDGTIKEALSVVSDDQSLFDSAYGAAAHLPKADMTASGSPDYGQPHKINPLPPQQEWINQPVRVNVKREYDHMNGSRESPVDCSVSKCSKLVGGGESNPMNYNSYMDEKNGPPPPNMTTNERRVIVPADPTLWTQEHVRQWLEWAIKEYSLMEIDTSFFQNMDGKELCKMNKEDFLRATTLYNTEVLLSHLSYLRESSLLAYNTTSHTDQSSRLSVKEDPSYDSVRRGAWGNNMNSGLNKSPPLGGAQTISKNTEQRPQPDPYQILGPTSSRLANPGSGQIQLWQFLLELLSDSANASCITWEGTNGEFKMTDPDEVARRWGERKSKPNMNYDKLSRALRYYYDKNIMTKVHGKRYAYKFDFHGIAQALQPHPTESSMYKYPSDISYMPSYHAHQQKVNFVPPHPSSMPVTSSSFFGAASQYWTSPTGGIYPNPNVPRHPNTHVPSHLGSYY
# How it was run: (§1)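 In yeast, human transcription factors were expressed with a GST fusion, then pulled down on glutathione beads and given DNA barcodes. Pooled with a tag-only sample, they were exposed to 200 nmole of a 16-mer random double-stranded DNA library (Tris/NaCl/DTT/glycerol buffer, room temperature, 30 min), washed, crosslinked with 0.1% formaldehyde, proximity-ligated using BsaI/T4 ligase for 1 h at 37 °C, PCR-amplified and read on an Illumina NextSeq500. Each hexamer's frequency of reads for a factor, divided by the matching frequency for the tag-only sample, gives the binding signal.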
# [2] = molecular target: T2, ELK1 (Homo sapiens, UniProt P19419 1-428); conditions: protein: recombinant; tags: N-terminal GST; dsDNA, one strand shown
# T2 sequence: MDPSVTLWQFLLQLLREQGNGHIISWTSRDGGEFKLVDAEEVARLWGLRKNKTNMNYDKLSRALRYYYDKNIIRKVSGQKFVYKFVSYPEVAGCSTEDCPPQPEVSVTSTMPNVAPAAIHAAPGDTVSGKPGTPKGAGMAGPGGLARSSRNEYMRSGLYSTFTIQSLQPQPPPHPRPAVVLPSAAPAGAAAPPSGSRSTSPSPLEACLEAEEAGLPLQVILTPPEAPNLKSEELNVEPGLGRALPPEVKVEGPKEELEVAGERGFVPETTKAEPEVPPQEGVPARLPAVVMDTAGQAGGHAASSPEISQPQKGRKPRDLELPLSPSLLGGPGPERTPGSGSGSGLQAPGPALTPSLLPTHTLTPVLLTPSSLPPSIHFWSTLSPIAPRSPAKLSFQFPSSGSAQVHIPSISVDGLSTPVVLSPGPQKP
# How it was run: as §1
# [3] = molecular target: T3, GABPA (Homo sapiens, UniProt Q06546 1-454); conditions: protein: recombinant; tags: N-terminal GST; dsDNA, one strand shown
# T3 sequence: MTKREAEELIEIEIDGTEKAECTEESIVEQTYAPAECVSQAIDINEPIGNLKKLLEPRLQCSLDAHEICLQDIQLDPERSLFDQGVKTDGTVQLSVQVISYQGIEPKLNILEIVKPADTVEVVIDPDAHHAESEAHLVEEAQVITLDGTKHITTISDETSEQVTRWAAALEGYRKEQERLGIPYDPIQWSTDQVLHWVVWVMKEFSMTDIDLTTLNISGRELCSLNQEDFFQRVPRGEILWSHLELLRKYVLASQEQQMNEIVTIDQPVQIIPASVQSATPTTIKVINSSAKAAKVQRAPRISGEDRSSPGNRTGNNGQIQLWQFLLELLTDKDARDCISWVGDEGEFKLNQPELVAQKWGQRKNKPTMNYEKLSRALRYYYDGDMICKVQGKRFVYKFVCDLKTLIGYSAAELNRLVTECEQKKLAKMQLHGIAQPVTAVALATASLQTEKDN
# How it was run: as §1
# [4] = molecular target: T4, ERG (Homo sapiens, UniProt P11308 1-479); conditions: protein: recombinant; tags: N-terminal GST; dsDNA, one strand shown
# T4 sequence: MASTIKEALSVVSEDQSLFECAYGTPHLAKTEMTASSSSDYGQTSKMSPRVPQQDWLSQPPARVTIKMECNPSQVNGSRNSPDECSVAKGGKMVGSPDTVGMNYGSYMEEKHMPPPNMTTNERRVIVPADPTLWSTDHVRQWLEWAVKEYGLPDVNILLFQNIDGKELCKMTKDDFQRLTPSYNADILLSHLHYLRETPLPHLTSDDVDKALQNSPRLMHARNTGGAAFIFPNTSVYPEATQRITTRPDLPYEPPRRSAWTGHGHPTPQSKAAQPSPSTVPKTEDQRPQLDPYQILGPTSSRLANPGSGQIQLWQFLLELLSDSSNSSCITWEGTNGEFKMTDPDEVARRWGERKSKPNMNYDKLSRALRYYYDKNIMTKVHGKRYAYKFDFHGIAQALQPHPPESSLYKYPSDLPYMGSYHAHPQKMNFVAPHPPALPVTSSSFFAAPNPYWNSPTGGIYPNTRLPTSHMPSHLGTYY
# How it was run: as §1
# [5] = molecular target: ELF1 (Homo sapiens, UniProt P32519 1-619); conditions: protein: recombinant; tags: N-terminal GST; dsDNA, one strand shown
# ELF1, sequence (P32519 whole entry): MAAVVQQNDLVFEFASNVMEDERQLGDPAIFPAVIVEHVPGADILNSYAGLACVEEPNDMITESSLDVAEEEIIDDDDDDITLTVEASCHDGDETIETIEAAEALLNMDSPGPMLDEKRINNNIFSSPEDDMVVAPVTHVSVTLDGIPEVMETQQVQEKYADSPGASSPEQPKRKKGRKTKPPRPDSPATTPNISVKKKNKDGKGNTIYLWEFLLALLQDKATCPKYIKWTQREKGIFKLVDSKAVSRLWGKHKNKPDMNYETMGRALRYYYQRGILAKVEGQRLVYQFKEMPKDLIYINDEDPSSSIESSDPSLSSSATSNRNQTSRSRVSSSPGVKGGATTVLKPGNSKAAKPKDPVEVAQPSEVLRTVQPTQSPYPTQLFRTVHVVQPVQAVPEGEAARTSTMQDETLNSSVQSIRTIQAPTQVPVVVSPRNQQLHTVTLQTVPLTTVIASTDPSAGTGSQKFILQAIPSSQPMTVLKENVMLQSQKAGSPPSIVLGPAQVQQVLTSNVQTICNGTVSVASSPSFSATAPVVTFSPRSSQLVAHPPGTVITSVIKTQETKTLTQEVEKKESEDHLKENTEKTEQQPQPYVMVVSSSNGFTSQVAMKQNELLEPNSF
# How it was run: as §1
# [6] = molecular target: SPI1 (Homo sapiens, UniProt P17947 1-270); conditions: protein: recombinant; tags: N-terminal GST; dsDNA, one strand shown
# How it was run: as §1
# [7] = molecular target: T5, ELK3 (Homo sapiens, UniProt P41970 1-407); conditions: protein: recombinant; tags: N-terminal GST; dsDNA, one strand shown
# T5 sequence: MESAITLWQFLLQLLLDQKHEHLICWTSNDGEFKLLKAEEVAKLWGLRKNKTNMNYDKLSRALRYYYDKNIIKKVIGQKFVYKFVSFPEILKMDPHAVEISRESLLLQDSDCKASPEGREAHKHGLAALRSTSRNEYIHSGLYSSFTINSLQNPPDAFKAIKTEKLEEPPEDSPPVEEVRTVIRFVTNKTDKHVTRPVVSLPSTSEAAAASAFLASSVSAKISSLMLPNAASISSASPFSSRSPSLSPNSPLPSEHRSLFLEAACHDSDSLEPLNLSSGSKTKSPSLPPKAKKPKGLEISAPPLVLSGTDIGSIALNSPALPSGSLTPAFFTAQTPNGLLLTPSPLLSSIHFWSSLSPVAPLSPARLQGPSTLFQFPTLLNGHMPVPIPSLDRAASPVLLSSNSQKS
# How it was run: as §1
# [8] = molecular target: ETV5 (Homo sapiens, UniProt P41161 1-510); conditions: protein: recombinant; tags: N-terminal GST; dsDNA, one strand shown
# ETV5, sequence (P41161 whole entry): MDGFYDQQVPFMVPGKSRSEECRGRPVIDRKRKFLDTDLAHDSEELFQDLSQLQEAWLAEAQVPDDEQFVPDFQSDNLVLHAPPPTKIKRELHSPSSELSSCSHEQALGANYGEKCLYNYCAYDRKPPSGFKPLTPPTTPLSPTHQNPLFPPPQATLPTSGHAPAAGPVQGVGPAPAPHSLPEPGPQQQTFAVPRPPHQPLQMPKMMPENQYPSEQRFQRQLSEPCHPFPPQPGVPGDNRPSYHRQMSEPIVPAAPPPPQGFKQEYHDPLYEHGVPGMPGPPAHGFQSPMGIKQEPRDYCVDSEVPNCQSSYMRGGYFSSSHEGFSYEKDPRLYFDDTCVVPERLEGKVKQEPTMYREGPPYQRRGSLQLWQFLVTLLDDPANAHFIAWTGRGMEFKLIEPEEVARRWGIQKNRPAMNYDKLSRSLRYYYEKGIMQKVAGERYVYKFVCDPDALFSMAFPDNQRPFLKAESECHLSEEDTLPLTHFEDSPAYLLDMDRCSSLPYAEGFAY
# How it was run: as §1
# [9] = molecular target: HSF1 (Homo sapiens, UniProt Q00613 1-529); conditions: protein: recombinant; tags: N-terminal GST; chain copies: 3; dsDNA, one strand shown
# HSF1, sequence (Q00613 whole entry): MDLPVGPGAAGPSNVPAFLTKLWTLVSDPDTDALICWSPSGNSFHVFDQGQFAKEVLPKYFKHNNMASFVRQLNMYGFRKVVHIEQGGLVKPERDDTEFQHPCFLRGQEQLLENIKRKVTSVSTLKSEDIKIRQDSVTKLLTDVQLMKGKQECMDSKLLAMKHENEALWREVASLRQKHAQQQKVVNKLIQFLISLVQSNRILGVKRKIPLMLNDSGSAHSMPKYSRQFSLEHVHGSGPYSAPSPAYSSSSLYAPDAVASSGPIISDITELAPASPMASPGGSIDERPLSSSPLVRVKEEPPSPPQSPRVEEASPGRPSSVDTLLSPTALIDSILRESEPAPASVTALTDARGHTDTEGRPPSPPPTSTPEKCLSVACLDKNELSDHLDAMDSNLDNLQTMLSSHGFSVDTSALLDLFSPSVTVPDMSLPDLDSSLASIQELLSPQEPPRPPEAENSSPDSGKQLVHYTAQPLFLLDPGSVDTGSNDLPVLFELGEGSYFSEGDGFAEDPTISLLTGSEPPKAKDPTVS
# How it was run: as §1
# [10] = molecular target: ELF4 (Homo sapiens, UniProt Q99607 1-663); conditions: protein: recombinant; tags: N-terminal GST; dsDNA, one strand shown
# ELF4, sequence (Q99607 whole entry): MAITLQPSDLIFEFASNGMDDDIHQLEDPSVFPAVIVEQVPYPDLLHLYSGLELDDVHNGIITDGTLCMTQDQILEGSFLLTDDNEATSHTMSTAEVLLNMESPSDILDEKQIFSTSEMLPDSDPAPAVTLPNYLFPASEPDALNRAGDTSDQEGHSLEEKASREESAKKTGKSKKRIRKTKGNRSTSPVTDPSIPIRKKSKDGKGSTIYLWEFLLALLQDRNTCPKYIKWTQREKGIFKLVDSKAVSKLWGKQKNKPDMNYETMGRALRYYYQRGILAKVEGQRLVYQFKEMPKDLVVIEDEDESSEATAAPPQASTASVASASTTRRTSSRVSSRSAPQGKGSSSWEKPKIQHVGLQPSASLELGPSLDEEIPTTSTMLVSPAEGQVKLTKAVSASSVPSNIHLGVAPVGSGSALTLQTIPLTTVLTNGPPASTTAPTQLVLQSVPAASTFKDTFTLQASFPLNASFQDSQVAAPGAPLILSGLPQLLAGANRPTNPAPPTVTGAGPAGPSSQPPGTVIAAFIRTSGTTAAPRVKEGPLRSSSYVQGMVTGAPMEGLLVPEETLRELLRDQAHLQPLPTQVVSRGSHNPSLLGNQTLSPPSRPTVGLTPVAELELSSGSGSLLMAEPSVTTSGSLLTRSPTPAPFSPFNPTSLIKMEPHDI
# How it was run: as §1
# [11] = molecular target: T6, ELK4 (Homo sapiens, UniProt P28324-2 1-405); conditions: protein: recombinant; tags: N-terminal GST; dsDNA, one strand shown
# T6 sequence: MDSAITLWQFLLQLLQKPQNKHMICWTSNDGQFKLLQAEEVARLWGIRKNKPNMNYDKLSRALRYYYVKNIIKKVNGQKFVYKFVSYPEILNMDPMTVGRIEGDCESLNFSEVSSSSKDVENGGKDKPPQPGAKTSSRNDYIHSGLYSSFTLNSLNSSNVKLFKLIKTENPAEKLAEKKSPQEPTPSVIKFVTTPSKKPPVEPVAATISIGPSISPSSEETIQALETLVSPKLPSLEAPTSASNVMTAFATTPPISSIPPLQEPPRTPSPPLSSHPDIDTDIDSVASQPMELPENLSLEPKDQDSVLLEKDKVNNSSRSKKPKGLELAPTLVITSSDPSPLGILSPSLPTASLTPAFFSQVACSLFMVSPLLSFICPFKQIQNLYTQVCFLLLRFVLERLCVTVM
# How it was run: as §1
# [12] = molecular target: T7, ETV2 (Homo sapiens, UniProt O00321 1-342); conditions: protein: recombinant; tags: N-terminal GST; dsDNA, one strand shown
# T7 sequence: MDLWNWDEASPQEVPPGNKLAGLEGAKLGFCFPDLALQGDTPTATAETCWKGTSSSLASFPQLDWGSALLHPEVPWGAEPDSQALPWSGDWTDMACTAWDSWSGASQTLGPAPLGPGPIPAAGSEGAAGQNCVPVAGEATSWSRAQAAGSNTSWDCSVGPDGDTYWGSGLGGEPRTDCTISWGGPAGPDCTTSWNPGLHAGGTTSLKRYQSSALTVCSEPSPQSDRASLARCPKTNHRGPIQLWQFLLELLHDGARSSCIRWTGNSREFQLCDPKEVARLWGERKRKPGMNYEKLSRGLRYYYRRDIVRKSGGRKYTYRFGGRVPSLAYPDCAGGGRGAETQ
# How it was run: as §1
# [13] = molecular target: CRX (Homo sapiens, UniProt O43186 1-299); conditions: protein: recombinant; tags: N-terminal GST; dsDNA, one strand shown
# CRX, sequence (O43186 whole entry): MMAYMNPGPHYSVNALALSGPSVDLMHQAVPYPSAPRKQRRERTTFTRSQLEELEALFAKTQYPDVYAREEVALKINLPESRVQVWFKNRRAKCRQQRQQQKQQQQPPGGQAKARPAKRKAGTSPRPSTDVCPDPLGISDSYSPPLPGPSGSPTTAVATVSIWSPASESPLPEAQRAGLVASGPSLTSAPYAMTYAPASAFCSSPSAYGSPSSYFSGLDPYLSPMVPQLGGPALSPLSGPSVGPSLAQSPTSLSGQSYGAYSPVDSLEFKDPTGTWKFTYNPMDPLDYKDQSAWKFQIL
# How it was run: as §1
# [14] = molecular target: ETV1 (Homo sapiens, UniProt P50549 1-477); conditions: protein: recombinant; tags: N-terminal GST; dsDNA, one strand shown
# ETV1, sequence (P50549 whole entry): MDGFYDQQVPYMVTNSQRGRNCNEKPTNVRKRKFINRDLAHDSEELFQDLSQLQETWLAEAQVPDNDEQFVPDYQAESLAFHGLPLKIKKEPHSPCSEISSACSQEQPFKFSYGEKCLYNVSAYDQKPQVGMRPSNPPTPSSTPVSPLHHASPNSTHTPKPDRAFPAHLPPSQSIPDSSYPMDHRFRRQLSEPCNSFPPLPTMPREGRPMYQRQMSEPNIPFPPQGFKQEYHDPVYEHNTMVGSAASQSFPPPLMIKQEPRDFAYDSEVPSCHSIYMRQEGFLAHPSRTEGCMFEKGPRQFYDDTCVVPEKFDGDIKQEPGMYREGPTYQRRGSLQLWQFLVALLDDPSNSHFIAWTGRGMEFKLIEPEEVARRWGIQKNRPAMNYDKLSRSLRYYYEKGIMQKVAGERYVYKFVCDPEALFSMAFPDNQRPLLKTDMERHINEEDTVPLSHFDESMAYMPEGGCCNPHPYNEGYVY
# How it was run: as §1
# [15] = molecular target: T8, EHF (Homo sapiens, UniProt Q9NZC4 1-300); conditions: protein: recombinant; tags: N-terminal GST; dsDNA, one strand shown
# T8 sequence: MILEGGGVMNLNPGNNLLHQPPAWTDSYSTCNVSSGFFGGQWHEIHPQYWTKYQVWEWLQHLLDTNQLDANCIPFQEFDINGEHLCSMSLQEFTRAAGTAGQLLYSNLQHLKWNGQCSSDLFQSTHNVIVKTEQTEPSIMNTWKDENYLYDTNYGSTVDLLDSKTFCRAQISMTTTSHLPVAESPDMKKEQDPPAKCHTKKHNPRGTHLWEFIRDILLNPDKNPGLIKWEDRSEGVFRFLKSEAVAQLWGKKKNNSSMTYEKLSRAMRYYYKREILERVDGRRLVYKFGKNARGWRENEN
# How it was run: as §1
# [16] = molecular target: T9, FEV (Homo sapiens, UniProt Q99581 1-238); conditions: protein: recombinant; tags: N-terminal GST; dsDNA, one strand shown
# T9 sequence: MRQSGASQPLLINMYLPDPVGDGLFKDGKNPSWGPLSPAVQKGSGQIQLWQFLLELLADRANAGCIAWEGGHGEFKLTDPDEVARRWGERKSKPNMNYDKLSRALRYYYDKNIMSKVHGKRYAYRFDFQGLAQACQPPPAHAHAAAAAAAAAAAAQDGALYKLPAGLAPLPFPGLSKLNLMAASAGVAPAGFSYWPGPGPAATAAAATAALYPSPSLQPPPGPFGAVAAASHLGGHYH
# How it was run: as §1
Sequence,binding signal [1],binding signal [2],binding signal [3],binding signal [4],binding signal [5],binding signal [6],binding signal [7],binding signal [8],binding signal [9],binding signal [10],binding signal [11],binding signal [12],binding signal [13],binding signal [14],binding signal [15],binding signal [16]
TATCAA,"1.1 fold enrichment (6-mer frequency, TF over GST control)","1.06 fold enrichment (6-mer frequency, TF over GST control)","1.13 fold enrichment (6-mer frequency, TF over GST control)","1.03 fold enrichment (6-mer frequency, TF over GST control)","1.02 fold enrichment (6-mer frequency, TF over GST control)","1.02 fold enrichment (6-mer frequency, TF over GST control)","1.02 fold enrichment (6-mer frequency, TF over GST control)","1.03 fold enrichment (6-mer frequency, TF over GST control)","1.01 fold enrichment (6-mer frequency, TF over GST control)","1.03 fold enrichment (6-mer frequency, TF over GST control)","1.09 fold enrichment (6-mer frequency, TF over GST control)","1.11 fold enrichment (6-mer frequency, TF over GST control)","1.21 fold enrichment (6-mer frequency, TF over GST control)","1.01 fold enrichment (6-mer frequency, TF over GST control)",,
TAGATC,"1.05 fold enrichment (6-mer frequency, TF over GST control)","1.14 fold enrichment (6-mer frequency, TF over GST control)",,"1 fold enrichment (6-mer frequency, TF over GST control)","1.06 fold enrichment (6-mer frequency, TF over GST control)",,"1.21 fold enrichment (6-mer frequency, TF over GST control)","1.06 fold enrichment (6-mer frequency, TF over GST control)","1.49 fold enrichment (6-mer frequency, TF over GST control)","1.13 fold enrichment (6-mer frequency, TF over GST control)",,"1.2 fold enrichment (6-mer frequency, TF over GST control)","1.51 fold enrichment (6-mer frequency, TF over GST control)","1.04 fold enrichment (6-mer frequency, TF over GST control)","1.04 fold enrichment (6-mer frequency, TF over GST control)","1.06 fold enrichment (6-mer frequency, TF over GST control)"
